# Laboratory results from paper PMC4552634, “A New Set of Chemical Starting Points with Plasmodium falciparum Transmission-Blocking Potential for Antimalarial Drug Discovery” (PLoS ONE, 2015).
# Like-named read-outs stand apart in the source and are kept apart here. Out of some 13,000 compounds screened, about 3,200 (25%) showed an effect of 50% or more. The list shows a part of the results.
# Tested on: P. falciparum stage V gametocytes
# Set-up: BacTiter-Glo ATP luminescence viability of purified stage V gametocytes in 384-well plates, per cent inhibition versus DMSO
# Details: 48 h, 5 µM, inhibitor
SMILES,% Inhibition,% Inhibition (% Inhibition)
c1ccc(CCNc2ccnc(Nc3ccc4cn[nH]c4c3)n2)cc1 [TCMDC-136880],16.88%,
N=C(N)NCCCCN(Cc1ccccc1)c1ccccc1 [TCMDC-131834],24.97%,
COc1ccc(C(C(=O)NC2CCN(C[C@H](O)c3ccnc4ccc(OC)cc34)CC2)N2CCc3ccccc3C2)cc1 (stereo partly shown) [TCMDC-140986],7.291%,
Cn1cncc1C(=O)Nc1cccc(-c2cccc(-c3nc4ccc(C(F)(F)F)cc4[nH]3)c2)c1 [TCMDC-137061],89.86%,
CC1=C(C(=O)NC2CCC(CN3CCC(c4c[nH]c5ccccc45)CC3)CC2)Cc2ccccc21 (stereo not shown) [TCMDC-139755],,71.55%
COc1cc(CNC2Cc3ccccc3C2)ccc1Oc1ccc2nc[nH]c2c1 [TCMDC-133481],-19.03%,
c1ccc(CNCc2cccc(-c3ccc(-c4nc5ccccc5[nH]4)cc3)c2)cc1 [TCMDC-132700],26.72%,
O=C(Nc1cc(Cl)cc(Cl)c1)Nc1ccnc2ccccc12 [TCMDC-139375],74.86%,
CCc1cc(N2CCN(c3ccccc3F)CC2)nc(SCc2ccc(C(=O)NC3CC3)o2)n1 [TCMDC-124808],29.7%,
CCC(C)CC(=O)Nc1ccc(OC)c(S(=O)(=O)N[C@@H]2CCN(C#N)C2)c1 (stereo partly shown) [TCMDC-134061],14.31%,
Cc1ccc(NC(=O)c2ccc(CN3CCCN(Cc4cccc(Cl)c4)CC3)cc2)cc1C [TCMDC-136426],-8.077%,
COc1ccc(Nc2nccc(NCC(O)c3ccc(C(F)(F)F)cc3)n2)cc1 (stereo not shown) [TCMDC-136595],-79.42%,
CN(C(=O)c1ccccc1)C1c2cc(C#N)ccc2OC(C)(C)C1O (stereo not drawn) [TCMDC-131573],-17.79%,
COc1ccc(-c2ccc(NC(=O)c3ccc(Cl)cc3)cc2)cc1CN1CCNCC1 [TCMDC-133338],93.69%,
CC(C)CC1(C(=O)OC(C)(C)C)CC(C(=O)OC(C)(C)C)C(c2cccs2)N1C(=O)c1ccc(C(C)(C)C)cc1 (stereo not shown) [TCMDC-138807],77.31%,
O=C(C=C1c2ccccc2-c2ccccc21)NC1CCC(CN2CCC(c3c[nH]c4ccccc34)CC2)CC1 (stereo not shown) [TCMDC-139906],,-40.53%
O=C(NC1CC1)c1ccc(N2CCC(c3ccccc3)CC2)nc1 [TCMDC-134590],17.19%,
Cc1cccc(C(=O)Nc2ccnc(N(C)C3CCN(Cc4cccc(O)c4)CC3)c2)c1 [TCMDC-134964],-19.45%,
NC1CCN(CCc2ccc(NS(=O)(=O)c3ccc(-c4ccccc4)cc3)cc2)CC1 [TCMDC-134085],111.6%,
COc1ccc(CC(=O)NC(CCCN2CCC3(CC2)OCc2ccccc23)c2ccc(Cl)c(Cl)c2)cc1 (stereo not shown) [TCMDC-141898],-52.62%,
Cc1nc(C)c(CC(=O)Nc2cccc(-c3cccc(-c4nc5c(C)cccc5[nH]4)c3)c2)s1 [TCMDC-136997],6.613%,
COC(=O)Cn1c(C2CCN(CC3CCN(C(=O)/C=C/c4ccc(Cl)c(Cl)c4)CC3)CC2)nc2ccccc21 [TCMDC-140298],2.762%,
O=C(CN1C(=O)CC1S(=O)(=O)Cc1ccco1)NCCCCCCc1ccc(F)cc1 (stereo not shown) [TCMDC-139032],21.56%,

SMILES,% Inhibition,% Inhibition (% Inhibition)
CCOC(=O)c1c(CN2CCCC2)n(-c2ccccc2)c2cc(Br)c(O)cc12 [TCMDC-124122],-23.97%,
O=C(C=Cc1ccc(Cl)c(Cl)c1)NCCCCCN1CCC(CCNC(=O)C(c2ccccc2)c2ccccc2)CC1 [TCMDC-139570],77.62%,
COc1cc2cc(-c3nc4ccccc4[nH]3)c(N)nc2cc1OC [TCMDC-125600],19.66%,
O=C1CSc2ccc(CNC3CCN(CCc4c(F)cnc5ccc(F)cc45)CC3)nc2N1 [TCMDC-135095],-0.4072%,
O=S(=O)(NCCN1CCCC1)c1ccc(-c2ccc(CNCc3ccsc3)cc2)cc1 [TCMDC-132281],102.2%,
COc1c(C2CCN(CCCCNC(=O)c3cc(-c4ccc(Cl)cc4)[nH]c3C)CC2)ccc2c1CCCC2 [TCMDC-135270],45.24%,
CN(c1ccc2c(c1)nc(NCc1ccccc1)n2C)c1ccnc(Nc2ccc(CS(C)(=O)=O)cc2)n1 [TCMDC-138740],25.8%,
CC1=C(C(=O)NC2CCC(CN3CCC(c4c[nH]c5ccccc45)CC3)CC2)Cc2ccccc21 (stereo not shown) [TCMDC-139765],,-59.52%
Cc1nc2ccc(F)cc2n1C1CCN(C(=O)Cc2ccc(F)c(F)c2)CC1 [TCMDC-124794],73.02%,
Cn1nccc1C(=O)NCCNCc1ccc(-c2ccc(-c3nc4ccccc4[nH]3)s2)cc1.O=C(O)C(F)(F)F [TCMDC-133004],-2.407%,
O=C(NNC(=O)c1ccc(CN2CCC(c3nc4ccccc4[nH]3)CC2)cc1)Nc1ccc(Oc2ccccc2)cc1 [TCMDC-135310],0.2458%,
Cc1cc2ccccc2n1CC(=O)N1CC(C(=O)N2CCCCC2)Oc2ccccc21 (stereo not shown) [TCMDC-125253],84.5%,
CCN(C(=O)NC)C1c2cc(C#N)ccc2OC(C)(C)C1O (stereo not drawn) [TCMDC-131556],13.93%,
CN1CCCN(Cc2cccc(-c3cccc(NS(=O)(=O)c4cccc5cccnc45)c3)c2)CC1 [TCMDC-136482],22.96%,
Cc1sc2ncnc(Sc3nnc(N)s3)c2c1C [TCMDC-124542],96.33%,
O=C(NC(CCCN1CCC2(CC1)OCc1ccccc12)c1ccc(Cl)c(Cl)c1)c1cc(C(F)(F)F)cc(C(F)(F)F)c1 (stereo not shown) [TCMDC-141897],69.2%,
O=C(/C=C/c1ccc(Cl)c(Cl)c1)NC1CCC(N2CCC(c3c[nH]c4ccccc34)CC2)CC1 (stereo not shown) [TCMDC-139778],-27.83%,
CC1(CCc2ccccc2)N=C(N)N(Cc2ccccc2)C(=O)C1c1ccc(Cl)c(Cl)c1 (stereo not drawn) [TCMDC-136509],88.15%,
O=C(Nc1cccc(CN2CCCN(CCc3ccccc3)CC2)c1)c1cc2ccccc2s1 [TCMDC-141870],77.28%,
O=C(/C=C/c1ccc(Cl)c(Cl)c1)NCCCCCN1C2CCC1CC(c1c[nH]c3ccccc13)C2 (stereo not shown) [TCMDC-139239],-9.344%,
CN(C)c1ccc(C=C2SC(=N)N(c3nccs3)C2=O)cc1 [TCMDC-125861],-21.41%,
O=C(N[C@@H](CC1CCCCC1)C(=O)NCc1cccc(C(F)(F)F)c1)c1ccc(O)c(-c2ccc(Cl)c(Cl)c2)c1 [TCMDC-140836],10.47%,
Cc1ccc(S(=O)(=O)N2CCN(C(=O)c3cc(-c4cccs4)[nH]n3)CC2)c(C)c1 [TCMDC-124700],26.64%,

SMILES,% Inhibition,% Inhibition (% Inhibition)
CC(=O)c1ccccc1C(=O)N1CCOc2ccc(C(O)C(c3ccccc3)c3ccccc3)cc2C1 (stereo not shown) [TCMDC-124667],-12.26%,
COc1cc2c(c(Cl)c1OC)CCN(Cc1ccccc1)CC2c1ccc(C(N)=O)cc1 (stereo not shown) [TCMDC-132074],48.86%,
Cc1cc(=O)oc2c1ccc1oc(C(O)c3ccc(Cl)cc3)c(C)c12 (stereo not shown) [TCMDC-123999],-9.04%,
CCNc1cc(C)nc(Nc2ccc(NC(=O)c3ccc(OC)c(OC)c3)cc2)n1 [TCMDC-124987],8.373%,
CCCc1cc(N2CCC(N3CCCC3)CC2)nc(Nc2ccc(OC)cc2)n1 [TCMDC-132387],2.102%,
CC(O)C1CCCCN1C(=O)c1cccc(-c2ccc(-c3nc4ccccc4[nH]3)s2)c1 (stereo not shown) [TCMDC-132332],27.09%,
O=C(/C=C/c1ccc(Cl)c(Cl)c1)N1CCC(CN2C3CCC2CC(c2c[nH]c4ccccc24)C3)CC1 (stereo not shown) [TCMDC-139814],116.4%,
CC1CCN(CCCNc2ccc(C(=O)Nc3ccc(C(F)(F)F)cc3)cc2[N+](=O)[O-])CC1 [TCMDC-125683],88.85%,
O=C(NCc1cccc2ccccc12)c1ccc(CNC2CCN(Cc3ccccc3)CC2)cc1 [TCMDC-140789],-3.964%,
Cc1nn(CC(C)C)c2sc(C(=O)Nc3nc(-c4ccccn4)cs3)cc12 [TCMDC-125461],62.82%,
Cc1ccc2nc(-c3ccc(C=CC(=O)NCc4ccc(Cl)c(Cl)c4)cc3)[nH]c2c1 [TCMDC-140402],-29.51%,
CN1CCN(CCCN(Cc2csc(-c3ccc(CNCc4ccccc4)cc3)n2)C(=O)Nc2ccc3ccccc3c2)CC1 [TCMDC-141642],43.35%,
O=C(NCCCCCN1CCC(c2c[nH]c3ccccc23)C1)Nc1ccc(Cl)c(Cl)c1 (stereo not shown) [TCMDC-139169],-42.12%,
Clc1ccc(CNCCCCCCCNCc2ccc(Cl)c(Cl)c2)cc1Cl [TCMDC-138075],16.46%,
CC1CN(c2cnn(C/C=C/c3ccc(NC(=O)c4ccc([N+](=O)[O-])cc4)cc3)c(=O)c2Cl)CC(C)N1 (stereo not shown) [TCMDC-132467],91.62%,
O=C(C=C1c2ccccc2-c2ccccc21)NC1CCC(CN2CCC(c3c[nH]c4ccccc34)CC2)CC1 (stereo not shown) [TCMDC-139918],,-14.57%
O=C(NCCCCNCC(Cc1cccc(O)c1)c1ccccc1)c1ccc(NC(=O)c2ccc(Cl)cc2)cc1 (stereo not drawn) [TCMDC-138563],-50.17%,
O=C(NCCc1ccc(Cl)c(Cl)c1)[C@@H]1CCCN1C(=O)c1ccc(O)c(-c2cccc(C(F)(F)F)c2)c1 [TCMDC-140822],3.039%,
CN(C)c1ccc(CN2CCC(CNC(=O)c3cc(-c4ccccc4F)cs3)C2)cc1.O=C(O)C(F)(F)F (stereo not shown) [TCMDC-134453],72.61%,
Cc1cc2nc(-c3ccc(/C=C/C(=O)NC4CCN(Cc5ccccc5)CC4)cc3)[nH]c2cc1C [TCMDC-140434],78.1%,
CN1C(=O)[C@H](NC(=O)[C@@H](Cc2ccccc2)NC(=S)Nc2ccccc2)N=C(c2ccccc2)c2ccccc21 [TCMDC-132115],12.99%,
